From paper PMC5700166

These sequences were tested against T1, GST-Nv-NF-kB (Ser allele) (Nematostella vectensis, UniProt A7UNT2 2-411) (assay: protein-binding microarray (PBM); PBM: ~300 nM protein, 6 mM HEPES pH 7.8, 80 mM KCl, 0.5 mM EDTA, 0.5 mM EGTA, 6% glycerol, 35 ng/ul poly-dIdC, 1% milk, 1 h, room temperature; Ap Aiptasia and Nv Nematostella (sea anemones) / Co Capsaspora / Aq Amphimedon (sponge) / Dm Drosophila / Hu human; RHD is the Rel homology domain; high values mean tight binding). Conditions: dsDNA, one strand shown.
T1 sequence: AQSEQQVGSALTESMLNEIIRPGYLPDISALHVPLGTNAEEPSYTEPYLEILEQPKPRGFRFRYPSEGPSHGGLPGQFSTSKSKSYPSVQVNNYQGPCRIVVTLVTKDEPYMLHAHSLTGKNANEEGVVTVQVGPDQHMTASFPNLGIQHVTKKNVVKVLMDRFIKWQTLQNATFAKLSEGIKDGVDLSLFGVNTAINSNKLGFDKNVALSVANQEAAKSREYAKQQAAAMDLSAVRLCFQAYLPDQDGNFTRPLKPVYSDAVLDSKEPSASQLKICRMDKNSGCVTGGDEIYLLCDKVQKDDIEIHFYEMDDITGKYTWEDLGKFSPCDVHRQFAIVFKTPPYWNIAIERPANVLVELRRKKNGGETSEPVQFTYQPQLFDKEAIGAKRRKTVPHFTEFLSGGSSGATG

| Sequence | binding signal [z-score] |
| --- | --- |
| CCGATTAACATCAATCCCCCCCCTGATGTTAATCGGGTCTTGATTCGCTTGACGCTGCTG | 6.45 |
| CCGATTAACATCAAAGAGTCCCCTGATGTTAATCGGGTCTTGATTCGCTTGACGCTGCTG | 6.03 |
| CCGATTAACATCAAAAGCCCCCATGATGTTAATCGGGTCTTGATTCGCTTGACGCTGCTG | 5.01 |
| CCGATTAACATCAGGGGGGGAGATGATGTTAATCGGGTCTTGATTCGCTTGACGCTGCTG | 4.31 |
| CCGATTAACATCAGAAGACCCCCTGATGTTAATCGGGTCTTGATTCGCTTGACGCTGCTG | 3.72 |
| CCGATTAACATCAAAAAGCCCCGTGATGTTAATCGGGTCTTGATTCGCTTGACGCTGCTG | 6.26 |
| CCGATTAACATCAGAACCCCCCCTGATGTTAATCGGGTCTTGATTCGCTTGACGCTGCTG | 5.04 |
| CCGATTAACATCAGGGGGAGCACTGATGTTAATCGGGTCTTGATTCGCTTGACGCTGCTG | 4.71 |
| CCGATTAACATCATGGGGGGGAATGATGTTAATCGGGTCTTGATTCGCTTGACGCTGCTG | 4.89 |
| CCGATTAACATCAAGGGGGAGGGTGATGTTAATCGGGTCTTGATTCGCTTGACGCTGCTG | 3.99 |
| CCGATTAACATCACTAATCCCCCTGATGTTAATCGGGTCTTGATTCGCTTGACGCTGCTG | 6.57 |
| CCGATTAACATCAAGGGGGGGAATGATGTTAATCGGGTCTTGATTCGCTTGACGCTGCTG | 6 |
| CCGATTAACATCAAATTTACCCCTGATGTTAATCGGGTCTTGATTCGCTTGACGCTGCTG | 5.32 |
| CCGATTAACATCAAACCCCCCCCTGATGTTAATCGGGTCTTGATTCGCTTGACGCTGCTG | 5.04 |
| CCGATTAACATCACAAATACCCCTGATGTTAATCGGGTCTTGATTCGCTTGACGCTGCTG | 4.74 |
| CCGATTAACATCATAAAAAAAAATGATGTTAATCGGGTCTTGATTCGCTTGACGCTGCTG | 1.09 |
| CCGATTAACATCAGGAGACCCCCTGATGTTAATCGGGTCTTGATTCGCTTGACGCTGCTG | 2.64 |
| CCGATTAACATCAACACTCCCCCTGATGTTAATCGGGTCTTGATTCGCTTGACGCTGCTG | 5.61 |
| CCGATTAACATCACCCCCCCCCCTGATGTTAATCGGGTCTTGATTCGCTTGACGCTGCTG | 5.24 |
| CCGATTAACATCAGGGATGCCCCTGATGTTAATCGGGTCTTGATTCGCTTGACGCTGCTG | 4.08 |

| Sequence | binding signal [z-score] |
| --- | --- |
| CCGATTAACATCAGGGCACCCCCTGATGTTAATCGGGTCTTGATTCGCTTGACGCTGCTG | 3.83 |
| CCGATTAACATCACCGCTTCCCTTGATGTTAATCGGGTCTTGATTCGCTTGACGCTGCTG | 1.69 |
| CCGATTAACATCAAACTCCCCCGTGATGTTAATCGGGTCTTGATTCGCTTGACGCTGCTG | 6.52 |
| CCGATTAACATCAGGGGGGGAACTGATGTTAATCGGGTCTTGATTCGCTTGACGCTGCTG | 6.12 |
| CCGATTAACATCAAATGTGGGAATGATGTTAATCGGGTCTTGATTCGCTTGACGCTGCTG | 1.31 |
| CCGATTAACATCACGGGGGGGGCTGATGTTAATCGGGTCTTGATTCGCTTGACGCTGCTG | 2.3 |
| CCGATTAACATCACAGCCCCCCCTGATGTTAATCGGGTCTTGATTCGCTTGACGCTGCTG | 3.62 |
| CCGATTAACATCACTTTGGGAAATGATGTTAATCGGGTCTTGATTCGCTTGACGCTGCTG | 1.89 |
| CCGATTAACATCATCCCCCCCCATGATGTTAATCGGGTCTTGATTCGCTTGACGCTGCTG | 4 |
| CCGATTAACATCAAGGGGGGGAGTGATGTTAATCGGGTCTTGATTCGCTTGACGCTGCTG | 4.08 |
| CCGATTAACATCAACTCCCCCCATGATGTTAATCGGGTCTTGATTCGCTTGACGCTGCTG | 4.05 |
| CCGATTAACATCAGATTTACCGCTGATGTTAATCGGGTCTTGATTCGCTTGACGCTGCTG | 1.31 |
| CCGATTAACATCAGGGGACTTCATGATGTTAATCGGGTCTTGATTCGCTTGACGCTGCTG | 6.12 |
| CCGATTAACATCAAAAATTCACCTGATGTTAATCGGGTCTTGATTCGCTTGACGCTGCTG | 3.83 |
| CCGATTAACATCAGAAAATCACCTGATGTTAATCGGGTCTTGATTCGCTTGACGCTGCTG | 4.87 |
| CCGATTAACATCAAAACACCCCCTGATGTTAATCGGGTCTTGATTCGCTTGACGCTGCTG | 5.6 |
| CCGATTAACATCAGGGGTTTTACTGATGTTAATCGGGTCTTGATTCGCTTGACGCTGCTG | 4.36 |
| CCGATTAACATCAGGGCATGCCCTGATGTTAATCGGGTCTTGATTCGCTTGACGCTGCTG | 1.33 |
| CCGATTAACATCAGAAATGCCCCTGATGTTAATCGGGTCTTGATTCGCTTGACGCTGCTG | 3.44 |
| CCGATTAACATCAGGAACTCCCCTGATGTTAATCGGGTCTTGATTCGCTTGACGCTGCTG | 5.51 |
